# From PubChem BioAssay (EPA / NIEHS)
# Values joined by “and” are separate entries in the source; they are usually repeats but may differ in a detail not shown here. Identical values can stand only once. Results filed as inconclusive are left out. Where a structure was tested more than once in an assay, its records may differ in their call. Active and inactive are the calls of the source. Rule for the calls: active = hit-call score of the fitted dose curve at least 0.9, where 1 is the maximum; inconclusive = response in the unintended direction; inactive = score below 0.9.
# Assays:
# [1] = target: Estrogen receptor (Homo sapiens) (UniProt P03372); test: OT_ER_ERaERa_1440: Odyssey Thera (OT) 24-hour HEK293T Protein-Complementation Assay for Estrogen Receptor-alpha/-alpha Homodimer (AID 2283349);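 note: hits raise fluorescence above DMSO for agonists and antagonists alike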
# In short: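 Cells (HEK293T) carrying the fragment-tagged ERα LBD (aa 310-547) pair are treated with chemical for 24 hours. Nuclear and/or cytoplasmic fluorescence is then quantified on a laser scanning cytometer. Activity is scored as signal gain against DMSO.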
# [2] = target: Estrogen receptor (Homo sapiens) (UniProt P03372); test: OT_ER_ERaERa_0480: Odyssey Thera (OT) 8-hour HEK293T Protein-Complementation Assay for Estrogen Receptor-alpha/-alpha Homodimer (AID 2283351);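 note: rise in fluorescence from reassembled reporter fragments on ERα LBD homodimer in nucleus or whole cell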
# In short: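 Read-out: fluorescence intensity rise relative to DMSO, nuclear for agonists, nuclear plus cytoplasmic for antagonists. Construct is the ERα LBD (aa 310-547) homodimer fragment-complementation pair, stably expressed in HEK293T; exposure 8 h.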
# [3] = target: T1, Estrogen receptor (Homo sapiens) + Estrogen receptor beta (Homo sapiens) (UniProt P03372+Q92731); test: OT_ER_ERaERb_0480: Odyssey Thera (OT) 8-hour HEK293T Protein-Complementation Assay for Estrogen Receptor-alpha/-beta Heterodimer (AID 2283352)
# In short: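 Fluorescence intensity readout from a protein-fragment complementation reporter in HEK293T; ER-alpha/ER-beta LBD heterodimer. Dosing 8 h. Gain-of-signal fit relative to DMSO negative control; laser scanning cytometry of whole-well cell population.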
# [4] = target: T1, Estrogen receptor (Homo sapiens) + Estrogen receptor beta (Homo sapiens); test: OT_ER_ERaERb_1440: Odyssey Thera (OT) 24-hour HEK293T Protein-Complementation Assay for Estrogen Receptor-alpha/-beta Homodimer (AID 2283356);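 note: heteromer of ER alpha and ER beta binding domains; hits raise reporter fluorescence and both agonists and antagonists give an increase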
# In short: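 Readout: mean fluorescence intensity in nucleus (agonists) or nucleus plus cytoplasm (antagonists), read by laser scanning cytometer after 24 h compound exposure of HEK293T cells carrying ERα/ERβ LBD fragment-complementation constructs; DMSO baseline.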
# [5] = target: Androgen Receptor/SRC-1 Co-activator, AR (gene 367) (UniProt P10275); test: OT_AR_ARSRC1_0960: Odyssey Thera (OT) 16-hour HEK293T Protein-Complementation Assay for Androgen Receptor/SRC-1 Co-activator (AID 2283353);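 note: actives raise the signal above DMSO so potency reflects increased AR and SRC-1 complex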
# In short: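 Readout: 488 nm nuclear-to-cytoplasmic fluorescence ratio from imaging of at least 400 cells per image, 16 h post-dose. Reporter is Venus YFP complementation between AR and SRC-1 fusions, stably expressed in HEK293T; activity scored upward relative to DMSO.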
# [6] = target: Bile acid receptor (Homo sapiens) (UniProt Q96RI1); test: NVS_NR_hFXR_Antagonist: NovaScreen (NVS) Nuclear Receptor Binding Assay for human Farnesoid X Receptor Antagonism (FXR) (AID 2283350)
# In short: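 Antagonist-format time-resolved FRET binding assay with extracted human receptor protein, read 1 hour after compound addition. Compounds first screened at 25 uM in duplicate, then actives tested in concentration series, with loss of signal relative to DMSO.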
# [7] = target: Retinoic acid receptor alpha (Homo sapiens) (UniProt P10276); test: NVS_NR_hRAR_Antagonist: NovaScreen (NVS) Nuclear Receptor Binding Assay for human Retinoic Acid Alpha Receptor Antagonism (RAR) (AID 2283358)
# In short: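 Read-out: time-resolved FRET binding signal, 2 h post-dose, cell-free extracted protein. Antagonism scored as signal loss versus DMSO negative control. Primary single-concentration screen at 25 uM in duplicate; concentration series for actives.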
# [8] = target: Peroxisome proliferator-activated receptor gamma (Homo sapiens) (UniProt P37231); test: NVS_NR_hPPARg: NovaScreen (NVS) Nuclear Receptor Binding Assay for human Peroxisome Proliferator-activated Receptor gamma (PPARg) (AID 2283370)
# In short: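 FP read-out, 2 h post-dose, cell-free extracted receptor protein. Signal loss vs DMSO negative control = binding activity. Single-conc duplicate HTS at 25 uM; concentration-response follow-up for actives.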
# [9] = target: human Thyroid Receptor Alpha (TRa), THRA (gene 7067) (UniProt P10827); test: NVS_NR_hTRa_Antagonist: NovaScreen (NVS) Nuclear Receptor Binding Assay for human Thyroid Receptor Alpha Antagonism (TRa) (AID 2283362);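 note: activity is loss of signal relative to DMSO baseline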
# In short: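 AlphaLISA chemiluminescent immunoassay readout, taken 1 h post-dosing in a cell-free system with extracted protein. Activity was scored as signal loss against DMSO negative control, from duplicate single-concentration (25 uM) testing followed by concentration-response follow-up.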
# [10] = target: Glucocorticoid receptor (Homo sapiens) (UniProt P04150); test: NVS_NR_hGR: NovaScreen (NVS) Nuclear Receptor Binding Assay for human Glucocorticoid Receptor (GR) (AID 2283363);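 for AC50: activity is loss of specific radioligand binding signal relative to DMSO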
# In short: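 Filter scintillation readout of tritiated/iodinated radioligand displaced by test chemical; cell-free extracted protein; 16 h. DMSO = negative control/baseline. Duplicate single-point 25 uM screen, then concentration-response on actives.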
# [11] = target: guinea pig Sigma Receptor, Non-selective Binding, SIGMAR1 (gene 100135589) (UniProt Q60492); test: NVS_OR_gSIGMA_NonSelective: NovaScreen (NVS) Nuclear Receptor Binding Assay for guinea pig Sigma Receptor, Non-selective Binding (AID 2283367)
# In short: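 Membranes from guinea pig brain incubated with radioligand and test chemical for 1 h, then filtered and scintillation-counted. Duplicate primary testing at 25 uM, with concentration-series follow-up for actives.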
# [12] = target: Retinoic acid receptor alpha (Homo sapiens) (UniProt P10276); test: NVS_NR_hRARa_Agonist: NovaScreen (NVS) Nuclear Receptor Binding Assay for human Retinoic Acid Alpha Receptor Agonism (RAR) (AID 2283361)
# In short: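 TR-FRET signal, 2 h post-dosing; cell-free extracted protein; DMSO = baseline, positive fitting direction; 25 uM single-point duplicate, then concentration series for actives.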
# [13] = target: Nuclear receptor subfamily 1 group I member 2 (Homo sapiens) (UniProt O75469); test: NVS_NR_hPXR: NovaScreen (NVS) Nuclear Receptor Binding Assay for human Pregnane X Receptor (PXR) (AID 2283365);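 note: a drop in FRET signal versus DMSO baseline means the compound binds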
# In short: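 TR-FRET signal read at 2 h in a cell-free human PXR binding format. DMSO served as negative control and baseline; activity scored as signal loss. Single-concentration duplicate screen (25 uM), then concentration-response follow-up.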
# [14] = target: rat Mineralocorticoid Receptor (MR), Nr3c2 (gene 25672) (UniProt P22199); test: NVS_NR_rMR: NovaScreen (NVS) Nuclear Receptor Binding Assay for rat Mineralocorticoid Receptor (MR) (AID 2283355)
# In short: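 Radioligand displacement, scintillation readout; tissue source adrenalectomized rat brain supernatant. Read 24 h post-dose. Screened in duplicate at 25 uM, DMSO negative control, controls on every plate; actives re-run in concentration series.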
# [15] = system: guinea pig Dopamine Transporter (DAT), gene 100714898; test: NVS_TR_gDAT: NovaScreen (NVS) Transporter Assay for guinea pig Dopamine Transporter (DAT) (AID 2283369);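 note: active compounds lower bound radioligand signal relative to DMSO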
# In short: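 Cell-free striatal membrane prep (guinea pig), 2 h exposure, filtration + scintillation readout of radioligand binding. Single-point 25 uM duplicate; actives rerun singleton, top conc 50 uM.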
# [16] = system: rat Norepinephrine Transporter (NET), gene 83511; test: NVS_TR_rNET: NovaScreen (NVS) Transporter Assay for rat Norepinephrine Transporter (NET) (AID 2283373)
# In short: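 Competitive radioligand displacement at the rat NET using forebrain membrane preparations, 1 h incubation, filter-based scintillation readout. Primary testing in duplicate at a single 25 uM concentration; confirmed actives retested across concentrations.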
# [17] = target: human Peroxisome Proliferator-activated Receptor alpha (PPARa), PPARA (gene 5465) (UniProt Q07869); test: NVS_NR_hPPARa: NovaScreen (NVS) Nuclear Receptor Binding Assay for human Peroxisome Proliferator-activated Receptor alpha (PPARa) (AID 2283359);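 note: activity means loss of TR-FRET signal versus DMSO baseline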
# In short: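 TR-FRET signal measured at 1 h post-dosing; loss-of-signal versus DMSO negative control taken as activity. Extracted gene-protein, cell-free format. Initial single-point duplicates at 25 uM, then concentration-response retests.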
# [18] = target: human Serotonin Transporter (SERT), SLC6A4 (gene 6532) (UniProt P31645); test: NVS_TR_hSERT: NovaScreen (NVS) Transporter Assay for human Serotonin Transporter (SERT) (AID 2283372)
# In short: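 Human platelet membrane preparation; displacement of radioligand from serotonin transporter measured after 1 h by filtration and scintillation counting. Single 25 uM duplicate screen, then concentration series for actives, with DMSO as negative baseline.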
# Sequence of Estrogen receptor (Homo sapiens) (P03372 whole entry, looked up, the tested form may be a part): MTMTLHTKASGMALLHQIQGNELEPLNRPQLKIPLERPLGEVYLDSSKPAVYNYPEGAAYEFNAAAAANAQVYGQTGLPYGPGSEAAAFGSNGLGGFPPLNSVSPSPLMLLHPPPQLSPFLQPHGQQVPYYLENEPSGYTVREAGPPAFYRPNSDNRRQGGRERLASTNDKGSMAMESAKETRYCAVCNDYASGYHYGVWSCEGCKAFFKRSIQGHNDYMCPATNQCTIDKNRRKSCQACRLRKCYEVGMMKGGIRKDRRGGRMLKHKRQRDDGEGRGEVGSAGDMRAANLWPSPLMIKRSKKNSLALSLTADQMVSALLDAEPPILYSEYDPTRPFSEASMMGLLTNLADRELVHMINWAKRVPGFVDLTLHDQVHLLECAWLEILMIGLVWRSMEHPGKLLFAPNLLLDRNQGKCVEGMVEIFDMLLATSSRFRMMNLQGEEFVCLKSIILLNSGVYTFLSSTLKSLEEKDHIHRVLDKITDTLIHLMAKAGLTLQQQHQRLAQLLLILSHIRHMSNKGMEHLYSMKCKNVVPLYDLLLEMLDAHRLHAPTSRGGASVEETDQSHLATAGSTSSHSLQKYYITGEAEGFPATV
# T1 sequence (P03372 whole entry, looked up, the tested form may be a part): as above
# T1 sequence (Q92731 whole entry, looked up, the tested form may be a part): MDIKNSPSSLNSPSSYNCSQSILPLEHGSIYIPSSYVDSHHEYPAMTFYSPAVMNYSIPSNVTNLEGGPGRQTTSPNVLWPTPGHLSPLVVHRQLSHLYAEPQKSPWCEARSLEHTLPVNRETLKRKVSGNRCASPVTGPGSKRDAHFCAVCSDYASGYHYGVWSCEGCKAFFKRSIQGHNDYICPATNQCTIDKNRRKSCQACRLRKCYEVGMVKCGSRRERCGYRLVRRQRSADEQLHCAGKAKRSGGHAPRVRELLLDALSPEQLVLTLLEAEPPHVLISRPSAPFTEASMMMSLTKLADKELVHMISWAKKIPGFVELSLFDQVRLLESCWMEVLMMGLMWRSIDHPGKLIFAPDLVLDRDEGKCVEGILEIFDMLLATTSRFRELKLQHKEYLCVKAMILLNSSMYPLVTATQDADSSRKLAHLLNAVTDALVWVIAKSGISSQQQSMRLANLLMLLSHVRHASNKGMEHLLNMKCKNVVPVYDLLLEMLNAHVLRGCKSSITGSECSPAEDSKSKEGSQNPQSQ
# Sequence of Glucocorticoid receptor (Homo sapiens) (P04150 whole entry, looked up): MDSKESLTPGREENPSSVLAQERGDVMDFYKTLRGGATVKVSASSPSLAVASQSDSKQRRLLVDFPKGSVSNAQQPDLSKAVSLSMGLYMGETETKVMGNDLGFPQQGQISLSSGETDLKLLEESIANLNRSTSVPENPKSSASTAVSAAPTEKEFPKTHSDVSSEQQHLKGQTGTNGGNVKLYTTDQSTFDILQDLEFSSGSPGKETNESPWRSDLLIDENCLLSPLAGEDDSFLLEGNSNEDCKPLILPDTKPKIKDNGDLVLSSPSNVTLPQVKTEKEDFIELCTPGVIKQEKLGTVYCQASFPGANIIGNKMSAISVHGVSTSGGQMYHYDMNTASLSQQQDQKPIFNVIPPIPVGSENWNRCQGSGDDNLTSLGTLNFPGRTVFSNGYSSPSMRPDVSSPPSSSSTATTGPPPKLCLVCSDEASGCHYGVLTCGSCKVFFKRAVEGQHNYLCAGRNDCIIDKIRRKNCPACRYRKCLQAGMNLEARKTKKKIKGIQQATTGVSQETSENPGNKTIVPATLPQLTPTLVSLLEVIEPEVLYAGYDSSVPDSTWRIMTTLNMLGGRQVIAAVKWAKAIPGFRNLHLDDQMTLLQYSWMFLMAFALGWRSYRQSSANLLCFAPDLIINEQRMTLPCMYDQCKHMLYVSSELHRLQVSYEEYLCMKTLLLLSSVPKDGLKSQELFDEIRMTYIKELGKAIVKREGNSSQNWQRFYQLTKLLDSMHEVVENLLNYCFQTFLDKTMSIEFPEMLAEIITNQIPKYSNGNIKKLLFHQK
# Sequence of Bile acid receptor (Homo sapiens) (Q96RI1 whole entry, looked up): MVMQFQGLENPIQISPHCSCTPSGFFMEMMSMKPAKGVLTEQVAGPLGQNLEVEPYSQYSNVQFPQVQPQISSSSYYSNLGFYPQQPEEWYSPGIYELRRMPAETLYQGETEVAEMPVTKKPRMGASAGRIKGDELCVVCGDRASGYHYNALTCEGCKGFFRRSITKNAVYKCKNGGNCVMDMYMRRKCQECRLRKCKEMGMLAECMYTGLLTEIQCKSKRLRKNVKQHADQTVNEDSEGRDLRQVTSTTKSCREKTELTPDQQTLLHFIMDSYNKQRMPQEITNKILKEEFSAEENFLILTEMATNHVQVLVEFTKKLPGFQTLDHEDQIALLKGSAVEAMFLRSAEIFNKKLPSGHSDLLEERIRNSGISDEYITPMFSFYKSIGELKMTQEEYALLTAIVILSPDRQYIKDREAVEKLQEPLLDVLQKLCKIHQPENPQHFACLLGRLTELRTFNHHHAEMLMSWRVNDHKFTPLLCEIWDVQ
# Sequence of human Peroxisome Proliferator-activated Receptor alpha (PPARa), PPARA (gene 5465) (Q07869 whole entry, looked up): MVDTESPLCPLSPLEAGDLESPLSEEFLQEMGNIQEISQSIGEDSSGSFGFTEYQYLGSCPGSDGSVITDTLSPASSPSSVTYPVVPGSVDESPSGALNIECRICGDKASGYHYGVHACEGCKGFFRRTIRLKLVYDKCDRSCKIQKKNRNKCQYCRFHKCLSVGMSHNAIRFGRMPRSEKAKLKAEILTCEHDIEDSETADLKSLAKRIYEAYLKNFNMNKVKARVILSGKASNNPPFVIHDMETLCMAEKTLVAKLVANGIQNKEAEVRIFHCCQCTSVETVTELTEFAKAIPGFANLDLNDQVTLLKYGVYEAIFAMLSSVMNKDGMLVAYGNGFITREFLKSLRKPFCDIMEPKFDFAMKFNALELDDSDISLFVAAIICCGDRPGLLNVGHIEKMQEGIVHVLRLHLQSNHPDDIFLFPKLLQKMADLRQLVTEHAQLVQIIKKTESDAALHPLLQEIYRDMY
# Sequence of Nuclear receptor subfamily 1 group I member 2 (Homo sapiens) (O75469 whole entry, looked up): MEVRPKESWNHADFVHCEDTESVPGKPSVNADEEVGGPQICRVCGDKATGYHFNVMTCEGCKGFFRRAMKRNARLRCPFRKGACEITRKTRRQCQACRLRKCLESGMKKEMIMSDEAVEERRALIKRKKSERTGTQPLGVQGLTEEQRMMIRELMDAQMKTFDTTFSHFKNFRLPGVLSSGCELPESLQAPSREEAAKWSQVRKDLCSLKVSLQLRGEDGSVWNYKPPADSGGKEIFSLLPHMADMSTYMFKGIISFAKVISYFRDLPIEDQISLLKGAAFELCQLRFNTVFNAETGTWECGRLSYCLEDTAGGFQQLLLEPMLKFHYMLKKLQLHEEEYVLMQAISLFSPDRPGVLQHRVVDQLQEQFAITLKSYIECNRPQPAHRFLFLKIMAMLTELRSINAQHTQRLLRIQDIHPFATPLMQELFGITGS
# Sequence of Androgen Receptor/SRC-1 Co-activator, AR (gene 367) (P10275 whole entry, looked up, the tested form may be a part): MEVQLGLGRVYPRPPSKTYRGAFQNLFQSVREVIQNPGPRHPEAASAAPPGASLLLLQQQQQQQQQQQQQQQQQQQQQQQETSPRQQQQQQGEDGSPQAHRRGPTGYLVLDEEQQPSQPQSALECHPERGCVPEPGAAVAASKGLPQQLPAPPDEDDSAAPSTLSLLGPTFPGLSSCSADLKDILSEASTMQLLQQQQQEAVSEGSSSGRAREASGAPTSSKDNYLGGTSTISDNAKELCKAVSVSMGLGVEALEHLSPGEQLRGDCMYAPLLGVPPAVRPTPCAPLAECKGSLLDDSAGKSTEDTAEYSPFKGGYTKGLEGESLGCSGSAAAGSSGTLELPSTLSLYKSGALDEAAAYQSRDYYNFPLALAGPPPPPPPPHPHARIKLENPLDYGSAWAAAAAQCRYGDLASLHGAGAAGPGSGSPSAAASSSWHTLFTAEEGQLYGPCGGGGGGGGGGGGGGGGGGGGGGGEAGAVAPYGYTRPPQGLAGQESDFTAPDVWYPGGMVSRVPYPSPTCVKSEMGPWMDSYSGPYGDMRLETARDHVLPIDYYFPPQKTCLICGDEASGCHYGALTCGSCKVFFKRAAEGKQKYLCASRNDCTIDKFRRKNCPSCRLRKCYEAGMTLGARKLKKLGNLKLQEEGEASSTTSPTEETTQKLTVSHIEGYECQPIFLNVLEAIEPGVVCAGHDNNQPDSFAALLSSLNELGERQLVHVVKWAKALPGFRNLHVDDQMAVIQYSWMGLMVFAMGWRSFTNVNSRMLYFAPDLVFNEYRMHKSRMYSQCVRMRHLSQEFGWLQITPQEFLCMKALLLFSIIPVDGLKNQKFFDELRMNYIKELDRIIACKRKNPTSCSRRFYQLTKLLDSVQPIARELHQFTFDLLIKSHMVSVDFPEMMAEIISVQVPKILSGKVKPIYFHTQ
smiles,measurement,setting,value
CNC(=O)Oc1ccccc1OC(C)C,outcome,[1],inactive
same,outcome,[2],inactive
same,outcome,[3],inactive
same,outcome,[4],inactive
Cc1[nH]c(=O)n(C(C)(C)C)c(=O)c1Cl,outcome,[1],inactive
same,outcome,[2],inactive
same,outcome,[5],inactive
CCN(CC)C(=O)SCc1ccc(Cl)cc1,outcome,[1],inactive
same,outcome,[6],inactive
same,outcome,[2],inactive
CN1CSC(=S)N(C)C1,outcome,[1],inactive
same,AC50,[6],9.27 µM (active)
same,outcome,[2],inactive
O=C1c2ccccc2C(=O)N1SC(Cl)(Cl)Cl,outcome,[1],inactive
same,outcome,[2],inactive
same,outcome,[3],inactive
same,outcome,[7],inactive
same,outcome,[8],inactive
COc1nn(CSP(=S)(OC)OC)c(=O)s1,outcome,[1],inactive
same,outcome,[2],inactive
same,outcome,[3],inactive
same,outcome,[4],inactive
same,outcome,[9],inactive
same,outcome,[10],inactive
same,AC50,[11],10.7 µM (active)
same,outcome,[8],inactive
CNC(=O)/C=C(\C)OP(=O)(OC)OC,outcome,[1],inactive
same,outcome,[2],inactive
same,outcome,[3],inactive
same,outcome,[4],inactive
COP(=S)(OC)Oc1ccc(SC)c(C)c1,outcome,[1],inactive
same,outcome,[2],inactive
same,outcome,[3],inactive
same,outcome,[4],inactive
same,AC50,[11],11.2 µM (active)
N#CN,outcome,[1],inactive
same,outcome,[2],inactive
same,outcome,[3],inactive
same,outcome,[4],inactive
CCC(C)(C)C(=O)OC1=C(c2ccc(Cl)cc2Cl)C(=O)OC12CCCCC2,outcome,[1],inactive
same,outcome,[6],inactive
same,outcome,[3],inactive
same,AC50,[5],82.4 µM (active)
same,outcome,[4],inactive
same,outcome,[12],inactive
Clc1ccccc1-c1nnc(-c2ccccc2Cl)nn1,outcome,[1],inactive
same,outcome,[2],inactive
same,outcome,[3],inactive
same,outcome,[4],inactive
COP(=O)(OC)OC=C(Cl)Cl,outcome,[1],inactive
same,outcome,[2],inactive
same,outcome,[3],inactive
same,outcome,[4],inactive
same,outcome,[9],inactive
same,AC50,[8],6.97 µM (active)
O=C(NC(=O)c1c(F)cccc1F)Nc1ccc(OC(F)(F)C(F)OC(F)(F)F)c(Cl)c1 (stereo not drawn),outcome,[1],inactive
same,outcome,[2],inactive
same,outcome,[3],inactive
same,outcome,[4],inactive
CNC(=O)Oc1cccc(N=CN(C)C)c1,outcome,[1],inactive
same,outcome,[2],inactive
same,outcome,[3],inactive
same,outcome,[4],inactive
CCc1ccc(C(=O)NN(C(=O)c2cc(C)cc(C)c2)C(C)(C)C)cc1,outcome,[1],inactive
same,outcome,[6],inactive
same,outcome,[2],inactive
same,outcome,[4],inactive
C#CCN1C(=O)COc2cc(F)c(N3C(=O)C4=C(CCCC4)C3=O)cc21,outcome,[1],inactive
same,outcome,[2],inactive
same,outcome,[5],inactive
same,outcome,[4],inactive
COc1cc(OC)nc(NC(=O)NS(=O)(=O)c2cc(NC=O)ccc2C(=O)N(C)C)n1,outcome,[9],inactive
CC[C@H](C)[C@H]1O[C@]2(C=C[C@@H]1C)C[C@@H]1C[C@@H](C/C=C(\C)[C@@H](O[C@H]3C[C@H](OC)[C@@H](O[C@H]4C[C@H](OC)[C@@H](O)[C@H](C)O4)[C@H](C)O3)[C@@H](C)/C=C/C=C3\CO[C@@H]4[C@H](O)C(C)=C[C@@H](C(=O)O1)[C@]34O)O2 (tested in a mixture with another compound),outcome,[1],inactive
same,outcome,[2],inactive
same,AC50,[7],12.2 µM (active)
same,AC50,[9],12 µM (active)
same,AC50,[10],8.5 µM (active)
same,outcome,[11],inactive
same,outcome,[8],inactive
CC(C)(C)C(O)/C(=C\c1ccc(Cl)cc1Cl)n1cncn1 (stereo not drawn),outcome,[1],inactive
same,outcome,[2],inactive
same,outcome,[4],inactive
same,AC50,[13],0.281 µM (active)
same,AC50,[11],1.25 µM (active)
same,outcome,[8],inactive
Oc1cc(Cl)ccc1Oc1ccc(Cl)cc1Cl,outcome,[14],inactive
same,outcome,[10],inactive
same,AC50,[15],25.5 µM (active) and 25 µM (active)
same,AC50,[8],11.6 µM (active) and 16.2 µM (active) and 6.67 µM (active)
same,outcome,[8],inactive
same,AC50,[16],13.7 µM (active) [middle of 4 runs]
O=C(O)C(F)(F)C(F)(F)C(F)(F)C(F)(F)C(F)(F)C(F)(F)C(F)(F)F,outcome,[17],inactive
C[C@H]1[C@H](c2ccc(Cl)cc2)SC(=O)N1C(=O)NC1CCCCC1,outcome,[1],inactive
same,outcome,[3],inactive
same,AC50,[5],67.7 µM (active)
same,outcome,[4],inactive
CNC(=O)CSP(=S)(OC)OC,outcome,[1],inactive
same,outcome,[2],inactive
same,outcome,[14],inactive
same,outcome,[4],inactive
same,outcome,[9],inactive
same,outcome,[8],inactive
CC1(C)C(C=C(Cl)Cl)C1C(=O)OC(C#N)c1ccc(F)c(Oc2ccccc2)c1 (stereo not drawn),outcome,[1],inactive
same,outcome,[3],inactive
same,outcome,[4],inactive
same,outcome,[7],inactive
same,outcome,[9],inactive
same,AC50,[10],7.25 µM (active)
same,outcome,[8],inactive
O=C(Nc1ccccc1)Nc1cnns1,outcome,[1],inactive
same,outcome,[2],inactive
same,outcome,[4],inactive
O=S(=O)(O)C(F)(F)C(F)(F)C(F)(F)C(F)(F)C(F)(F)C(F)(F)C(F)(F)C(F)(F)F,AC50,[17],11.2 µM (active)
same,outcome,[17],inactive
same,AC50,[9],12 µM (active)
same,AC50,[13],39.6 µM (active)
same,AC50,[8],16.9 µM (active) [middle of 6 runs]
ClC1C(Cl)C(Cl)C(Cl)C(Cl)C1Cl (stereo not drawn),outcome,[13],inactive
same,AC50,[15],9.83 µM (active) and 3.74 µM (active)
COC(=O)c1ccccc1CS(=O)(=O)NC(=O)Nc1nc(OC)cc(OC)n1,outcome,[8],inactive
COP(=S)(OC)Oc1ccc([N+](=O)[O-])cc1,outcome,[6],inactive
same,outcome,[2],inactive
same,outcome,[3],inactive
same,outcome,[4],inactive
same,outcome,[9],inactive
same,AC50,[11],4.69 µM (active)
same,AC50,[15],20.1 µM (active)
same,AC50,[18],11.3 µM (active)
